The text below walks through data of ChEMBL document CHEMBL3988442, “University of Dundee, Small-Polar-MMV Screening Library” (2021).

Each structure is given as a SMILES string. Screen size: about 48,000 compounds; about 13,000 (27%) showed an effect of 50% or more. The list shows a part of the results.

For this test, the system named is Wolbachia pipientis. The test is described as follows: Anti-Wolbachia Cell-Based Screen. In kind it is functional. On the set-up: scale not given: in the data most compounds retested in dose-response had high values. To be noted: 5 µM.
As for `CCS(=O)(=O)c1ncc(CN(C)Cc2ccccn2)n1CCOC`, the “Percent Effect” value is reported as -6.84%.
To `COc1cc(CC(O)CC#N)c(OC)c2c1OCO2` (stereo not drawn) belongs -11.73%; to `Cc1ccc(C#N)c(N2CCC(c3nccn3Cc3cscn3)CC2)n1`, -1.954%; to `Cn1ncc2c(N3CCN4CCCCC4C3)nc(C3CCCC3)nc21` (stereo not drawn), 111.9%.
To `Cc1oncc1C(=O)N1CC2CC1(C(=O)NCc1ccco1)C2` belongs -19.28%; to `O=C(c1ccco1)N1CCc2c(nc(-c3ccncc3)[nH]c2=O)C1`, 13.85%.
To `Cc1cc(C)c(C(=O)N2CCc3c(ncn3CCc3ccccc3)C2)[nH]1` belongs -5.733%; to `CC(NC(=O)NCc1ccccc1Cl)c1ccccn1` (stereo not drawn), 111.7%.
Regarding `CN(C)CC(=O)N1CC(c2nn(C)c3nccnc23)C1`, the “Percent Effect” value is on record as 96.82%.
To `Cc1nnc(C(C)N2CCCN(Cc3ccc(C#N)cc3)CC2)o1` (stereo not drawn) belongs 105.5%; to `CN(CC(O)C1CC1)C(=O)c1ccc(-c2nc(C3CC3)no2)cc1` (stereo not drawn), 4.636%; to `CCc1cccc(NC(=O)N2CCn3cnc(COC)c3C2)c1`, 112.6%.
In the case of `Cc1nc(C(C)(C)NC(=O)Nc2ccccc2)no1`, the “Percent Effect” value is given as -20.84%.
For the compound `Cc1nc(CN2CCOC(c3nc(C(C)C)n[nH]3)C2)oc1C` (stereo not drawn), the “Percent Effect” value is -6.661%.
Then `CS(=O)(=O)N1CCCc2sc(C(=O)NC3CC3)nc21`, with -1.89%; and `COc1cccc(SCCCn2cnc3c(N)ncnc32)c1`, with 97.7%.
To `CC(=O)c1c(C)nn(CC(=O)N2Cc3cnc(C(C)(C)C)nc3C2)c1C` belongs -8.133%; to `COCc1nc(NCC2CCS(=O)(=O)C2)c2cnn(C)c2n1` (stereo not drawn), 14.43%; to `COCCNC(=O)[C@H]1CC[C@@H]2[C@@H](CCN2c2ncc(F)cn2)O1.O=C(O)C(F)(F)F`, 0.7223%.
To `CN1CCN(C[C@H]2CC[C@@H](Cc3ccc4c(c3)OCO4)O2)CC1` belongs 5.044%.
For `CNS(=O)(=O)c1cccc(C(C)NCc2nccn2C(C)C)c1` (stereo not drawn), the “Percent Effect” value is on record as -13.68%.
Then `CCC(C)(CC(=O)OC)NCc1nc(C)no1` (stereo not drawn), with -15.67%.
To `O=C(c1ccc2c(c1)OCO2)N1CCCC(Nc2ccc(F)cc2)C1` (stereo not drawn) belongs -14.66%; to `CC(C)CC(=O)N1CC[C@@H]2CN(CC(=O)N(C)C)S(=O)(=O)[C@@H]2CC1`, -34.28%.
Regarding `Cn1c(=O)[nH]c(=O)n2c(CC(=O)NCc3ccccc3)cnc12`, the “Percent Effect” value is 108.8%.
Then `COc1cc(CCC(=O)N2CCC(c3cnccn3)CC2)on1`, with 147.9%.
Then `COCCCN(C)[C@@H]1c2ccccc2C2(CCNCC2)[C@H]1O`, with 9.06%; and `O=C(Nc1ccc(CC(=O)N2CCSCC2)cc1)NC1CC1`, with 1.128%; and `Cc1ccc(CNC(=O)CN2CCN(CC(O)c3ccco3)CC2)cc1.Cl.Cl` (stereo not drawn), with 0.6703%.
Then `Cc1nc(N(C)C)nc(C)c1NS(=O)(=O)c1ccc(OC(F)(F)F)cc1`, with 120.1%; and `Cc1ccnc(NC(=O)C2CCCO2)c1` (stereo not drawn), with 0.6753%; and `CCN1CCCC(C)(C(=O)NCCc2n[nH]c(=O)[nH]2)C1` (stereo not drawn), with 34.99%.
On to `Cc1cc(CNCc2c(C)nn(C)c2N2CCOCC2)no1`, for which the “Percent Effect” value amounted to -8.986%.
Then `Cc1cc(C)c(CCNC(=O)NCCCC(N)=O)c(C)c1`, with -1.921%; and `COc1cc(NC(=O)NC2CCOCC2)ccc1N1CCOC1=O`, with -14.6%.
Turning to `COc1ccc(Cl)cc1C(=O)N1CCCC(n2nc(C)nc2C)C1` (stereo not drawn), the “Percent Effect” value was determined as -10.83%.
Consider `Nc1cc(-c2cc(O)cc(C(=O)O)c2)c2cc[nH]c2n1`, for which the “Percent Effect” value is on record as -2.921%.
Turning to `CN(C)S(=O)(=O)N1CC[C@]2(C[C@@H](OCc3ccccn3)CO2)C1.O=C(O)C(F)(F)F`, the “Percent Effect” value is -10.12%.
To `COc1cccc(CN(C)C(C)c2ccco2)c1OCCn1ccnc1` (stereo not drawn) belongs -0.9941%; to `CCCc1cc(C(=O)N[C@H](C)[C@@H](O)c2ccc(O)cc2)n(C)n1`, 110%; to `CCCN(CCc1ccccn1)C(=O)CCc1cnn(C)c1`, 95.46%.
To `CCN(CC)S(=O)(=O)CCNc1nnc(C(C)C)s1` belongs 4.911%; to `CC(=O)N1CC(C(=O)Nc2cccc(OC(F)F)c2)C1`, 13.11%.
To `CCc1ccc(S(=O)(=O)Nc2cc(OC)c(OC)cc2C(=O)O)s1` belongs -0.559%.
As to `COCC(=O)N1CCO[C@]2(CCC[C@H]2COC)C1`, the “Percent Effect” value is 106.8%.
Then `COc1ccc(CC(=O)NCCn2nc3ccccn3c2=O)cc1`, with 7.031%.
To `Cc1cnc(N2CCC(OCCN3CCCCC3)C2)nc1C` (stereo not drawn) belongs 11.15%.
To `O=c1n(CC2CCCO2)nc(CC2CCNCC2)n1-c1ccccc1` (stereo not drawn) belongs -2.06%; to `COCC(C)NC(=O)c1cn(C(C)C)cc2c(=O)[nH]nc1-2` (stereo not drawn), 106.6%.
Regarding `CCc1noc(C(C)N2CCN(Cc3nnc(C4CC4)o3)CC2)n1` (stereo not drawn), the “Percent Effect” value is listed as 4.733%.
Then `CN(Cc1ccnc2ccccc12)C1CCS(=O)(=O)C1.O=C(O)CC(O)(CC(=O)O)C(=O)O` (stereo not drawn), with 102.4%; and `CCc1nc2c(N3CCC4(CC3)CC(=O)N(CC)C4)ncnc2o1`, with -6.459%; and `COc1ccc(C(C)N(C)Cc2c(C(C)(C)C)[nH]c3ncccc23)cc1` (stereo not drawn), with 103.1%.
Then `CCNc1ncnc2c1CN(C1CCCNCC1)C(=O)CN2C` (stereo not drawn), with 112.3%; and `Cn1cnnc1CN1CCC2(CCC(=O)N(Cc3ccccn3)C2)CC1`, with -8.652%; and `CNC(=O)c1ccc(C2CN(C(=O)COC)CCO2)nc1` (stereo not drawn), with -5.036%.
Then `Cc1cccnc1N1CCN(C(=O)C(C)n2ccnc2C(C)C)CC1` (stereo not drawn), with -23.9%; and `Cc1cc(CN(C)C(=O)CN2CC3(CCNCC3)OC2=O)no1`, with -10.43%; and `O=C(CN1CCS(=O)(=O)CC1)Nc1ccc(N2CCCC2)nc1`, with 0.8889%.
As to `Cc1nc(-c2ccsc2)ccc1C(=O)NCCC(=O)N1CCCC1`, the “Percent Effect” value is listed as 0.2112%.
Then `O=C(COc1ccc2c(c1)CCCC2=O)NCc1ccco1`, with 5.581%; and `Cn1cc(-c2cnc(N3CCCC3)nc2)cc1C(=O)O`, with -13.43%.
To `Cc1cc(-n2cncn2)ccc1C(=O)Nc1ccc(N2CCCC2)cn1` belongs -10.21%; to `COCCNC(=O)Cn1c(-c2ccc(Cl)cc2)nc(C)c(CCO)c1=O`, 140%; to `COc1cccc(Cl)c1C(C(=O)O)N1CCC(O)(c2cccnc2)CC1` (stereo not drawn), 0.4267%.
Then `Nc1cc(CCC2CN(Cc3cccc(C(=O)O)c3)CCO2)ccn1` (stereo not drawn), with 106.3%.
For the compound `CC(C)CN1CC[C@@H]2[C@@H]1CCN2S(=O)(=O)c1cccs1.O=C(O)C(F)(F)F`, the “Percent Effect” value amounted to -11.08%.
To `Cc1cccnc1CN1CCN(CC(=O)N(C)C)[C@@H]2CS(=O)(=O)C[C@@H]21` belongs 1.676%.
To `COCCOC1CCN(C(=O)NCc2coc3ccccc23)CC1` belongs -1.148%.
To `Cc1ncc(-c2ccnc(NCCc3ccc(F)cc3)n2)c(=O)[nH]1` belongs 69.11%.
`O=C(NC1COC2(CCN(CC3CCC3)CC2)C1)c1ccccn1.O=C(O)C(F)(F)F` (stereo not drawn): the “Percent Effect” value is recorded as 9.161%.
Turning to `CCS(=O)(=O)N1CCCC2(CCCN2C(=O)c2cscn2)C1` (stereo not drawn), the “Percent Effect” value is listed as -8.968%.
Then `CCCNc1nc(CS(=O)(=O)c2ccccc2)cs1`, with -6.524%.
Then `CC(C)n1nccc1NC(=O)NCCc1nc2ccc(F)cc2n1C`, with -24.15%; and `Cn1cccc1C1CCCN1Cc1noc(C(C)(C)C)n1` (stereo not drawn), with 89.29%.
On to `O=C(NCC1CC1)C1CN(C(=O)c2cnccn2)CC12CCOCC2` (stereo not drawn), for which the “Percent Effect” value is given as -1.801%.
For `O=C(C1CN(CC2CC2)CC12CCOCC2)N1CCCC1` (stereo not drawn), the “Percent Effect” value worked out at -4.912%.
Then `O=C(NCCCn1cncn1)c1ccc(-c2ccccc2)[nH]c1=O`, with -1.732%.
To `CC(C)NC(=O)N1CCCCC1c1nnc2n1CCNC2` (stereo not drawn) belongs 134%; to `COCCN1CCCCC12CC(=O)N(c1ccccc1OC)C2.O=C(O)C(F)(F)F` (stereo not drawn), 105%; to `CCc1nccn1C1CCCN(C(=O)c2ccc(C(=O)NC)nc2)C1` (stereo not drawn), -5.671%.
As to `CN1CCOC(C(=O)Nc2nnc(Cc3ccc(F)cc3)[nH]2)C1` (stereo not drawn), the “Percent Effect” value was -0.8523%.
Turning to `O=C(C1CCCN(C2CCOCC2)C1)N1Cc2ccccc2C1` (stereo not drawn), the “Percent Effect” value was 98.98%.
Then `CCSc1nc(N)c(NC(=O)c2ccc(OC)c(OC)c2)c(=O)[nH]1`, with -7.588%; and `CCc1nc(Cn2cncc(Br)c2=O)no1`, with 3.979%; and `CCOc1ccccc1-c1noc(CN2CC(n3cccn3)C2)n1`, with -3.661%.
Then `CS(=O)(=O)N1CCCC(n2nnn(-c3ccccc3)c2=O)C1` (stereo not drawn), with 149.4%; and `Cc1ccc(C)c(OC2CCN(C(=O)NCC(=O)N3CCCC3)CC2)c1`, with 99.13%; and `O=C(Cc1ccc(F)cc1)NCc1ccc(C(=O)O)o1`, with -2.994%.
To `O=C(O)C(F)(F)F.O=C(O)C(F)(F)F.c1cn2c(n1)CN(CC1CC1)CC(CN1CCOCC1)C2` (stereo not drawn) belongs 13.29%; to `COc1ccccc1CC1CCCN(CCN2CCOC2=O)C1` (stereo not drawn), -15.91%; to `CCC(NC(=O)c1cc(CC(C)C)nn1C)c1ccnn1C` (stereo not drawn), 9.016%.
In the case of `CC(=O)N1CCC2(CCCN(C(=O)CCN3CCCCC3)C2)C1` (stereo not drawn), the “Percent Effect” value is given as -26.8%.
As for `CS(=O)(=O)N1CCCC12CCCN(C(=O)c1ccncc1)C2` (stereo not drawn), the “Percent Effect” value is -13.2%.
To `CC(C)CCC(=O)NCC(=O)N1CCCCCC1c1ccco1` (stereo not drawn) belongs 14.42%; to `Cc1ccc(C(=O)N2CCN(CCC(C)(C)C)CC2)c(=O)[nH]1`, -8.325%; to `COc1ccc(-c2ccc(C(=O)O)c(F)c2)c(F)c1`, -9.144%.
To `CC1(C(=O)NCc2cc(F)cc(F)c2)CCOCC1` belongs 100.6%.
